Among the data in ChEMBL document CHEMBL1961873, “Compounds: GSK PKIS; Assays: Nanosyn kinase panel” (2012) are inhibition values, retold here.

The target of experiment [1] is T1, Inhibitor of nuclear factor kappa-B kinase subunit epsilon (Homo sapiens) (UniProt Q14164).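 Note: reported values are averaged percent inhibition figures against human IKKε.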
T1 sequence (whole entry): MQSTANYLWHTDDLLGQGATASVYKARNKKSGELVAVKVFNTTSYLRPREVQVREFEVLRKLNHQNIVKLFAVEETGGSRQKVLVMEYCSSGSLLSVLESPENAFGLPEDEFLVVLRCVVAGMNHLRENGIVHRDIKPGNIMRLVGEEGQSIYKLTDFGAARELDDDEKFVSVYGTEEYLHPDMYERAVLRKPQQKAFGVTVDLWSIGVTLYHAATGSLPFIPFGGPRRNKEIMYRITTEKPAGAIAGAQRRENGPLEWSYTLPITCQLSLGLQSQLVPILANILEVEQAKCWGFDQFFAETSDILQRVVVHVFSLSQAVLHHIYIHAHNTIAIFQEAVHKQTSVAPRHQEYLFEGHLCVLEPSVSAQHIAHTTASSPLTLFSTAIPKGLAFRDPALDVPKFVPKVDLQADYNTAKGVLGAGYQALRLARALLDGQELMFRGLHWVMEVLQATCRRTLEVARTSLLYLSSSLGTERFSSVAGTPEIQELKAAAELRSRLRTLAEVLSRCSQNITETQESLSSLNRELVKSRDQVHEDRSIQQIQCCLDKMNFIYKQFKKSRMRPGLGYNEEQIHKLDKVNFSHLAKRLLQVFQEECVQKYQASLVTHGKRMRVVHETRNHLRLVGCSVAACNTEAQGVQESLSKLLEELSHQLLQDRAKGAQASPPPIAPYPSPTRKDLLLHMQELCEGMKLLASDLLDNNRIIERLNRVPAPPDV
As to conditions: at 1 µM.

Experiment [2] addresses T2, Serine/threonine-protein kinase Nek1 (Homo sapiens) (UniProt Q96PY6).
T2 sequence (whole entry): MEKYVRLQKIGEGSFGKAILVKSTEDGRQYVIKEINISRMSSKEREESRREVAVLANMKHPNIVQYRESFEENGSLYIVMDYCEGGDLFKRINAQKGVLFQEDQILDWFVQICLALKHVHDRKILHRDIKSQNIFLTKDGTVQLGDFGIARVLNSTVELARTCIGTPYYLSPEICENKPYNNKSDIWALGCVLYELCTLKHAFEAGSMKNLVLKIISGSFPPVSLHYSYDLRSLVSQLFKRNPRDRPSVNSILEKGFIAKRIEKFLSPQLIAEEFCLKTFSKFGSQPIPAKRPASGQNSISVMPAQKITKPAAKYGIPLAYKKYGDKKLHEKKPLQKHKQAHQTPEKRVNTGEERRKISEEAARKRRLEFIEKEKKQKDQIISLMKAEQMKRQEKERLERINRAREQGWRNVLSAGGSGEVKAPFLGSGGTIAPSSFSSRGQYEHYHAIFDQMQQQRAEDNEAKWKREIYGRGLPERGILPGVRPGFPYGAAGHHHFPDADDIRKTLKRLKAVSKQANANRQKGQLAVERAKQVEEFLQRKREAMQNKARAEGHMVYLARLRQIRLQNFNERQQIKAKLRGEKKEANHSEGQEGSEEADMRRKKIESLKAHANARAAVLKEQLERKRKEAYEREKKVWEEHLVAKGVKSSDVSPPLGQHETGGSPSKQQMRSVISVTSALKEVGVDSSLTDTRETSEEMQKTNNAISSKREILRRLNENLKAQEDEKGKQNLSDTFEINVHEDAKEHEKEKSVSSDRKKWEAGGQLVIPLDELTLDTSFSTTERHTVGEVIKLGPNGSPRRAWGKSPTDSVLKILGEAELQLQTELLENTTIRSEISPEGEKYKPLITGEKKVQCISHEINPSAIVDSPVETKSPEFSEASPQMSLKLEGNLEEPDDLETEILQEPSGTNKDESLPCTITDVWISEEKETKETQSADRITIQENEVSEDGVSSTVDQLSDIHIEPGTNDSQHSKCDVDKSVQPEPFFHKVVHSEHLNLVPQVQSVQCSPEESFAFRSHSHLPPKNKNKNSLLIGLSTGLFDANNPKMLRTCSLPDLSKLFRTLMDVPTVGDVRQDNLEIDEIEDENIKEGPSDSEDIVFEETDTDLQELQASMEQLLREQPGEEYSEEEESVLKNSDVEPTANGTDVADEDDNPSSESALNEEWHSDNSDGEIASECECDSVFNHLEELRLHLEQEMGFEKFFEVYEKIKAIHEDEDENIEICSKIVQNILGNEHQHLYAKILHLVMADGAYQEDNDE
The settings on record: at 0.1 µM.

Experiment [3] deals with T2, Serine/threonine-protein kinase Nek1 (Homo sapiens). As to conditions: at 1 µM.
Experiment [4] has as its target T3, Serine/threonine-protein kinase Nek2 (Homo sapiens) (UniProt P51955).
T3 sequence (whole entry): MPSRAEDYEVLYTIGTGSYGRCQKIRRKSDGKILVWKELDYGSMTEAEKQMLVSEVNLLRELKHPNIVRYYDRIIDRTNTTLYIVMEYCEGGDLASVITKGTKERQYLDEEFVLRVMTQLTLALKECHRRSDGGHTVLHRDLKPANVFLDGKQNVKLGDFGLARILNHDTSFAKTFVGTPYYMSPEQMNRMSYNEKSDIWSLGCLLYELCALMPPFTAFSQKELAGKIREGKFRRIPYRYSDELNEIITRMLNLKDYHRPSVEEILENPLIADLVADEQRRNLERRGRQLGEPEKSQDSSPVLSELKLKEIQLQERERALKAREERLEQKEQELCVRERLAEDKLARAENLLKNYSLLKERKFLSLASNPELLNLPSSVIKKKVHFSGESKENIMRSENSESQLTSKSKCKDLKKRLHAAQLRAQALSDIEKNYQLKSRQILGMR
As to conditions: at 0.1 µM.

Experiment [5] deals with T3, Serine/threonine-protein kinase Nek2 (Homo sapiens). The settings on record: at 1 µM.
For experiment [6], the target named is Serine/threonine-protein kinase Nek6 (Homo sapiens) (UniProt Q9HC98). The settings on record: at 0.1 µM.
Chain of Serine/threonine-protein kinase Nek6 (Homo sapiens) (Q9HC98 whole entry): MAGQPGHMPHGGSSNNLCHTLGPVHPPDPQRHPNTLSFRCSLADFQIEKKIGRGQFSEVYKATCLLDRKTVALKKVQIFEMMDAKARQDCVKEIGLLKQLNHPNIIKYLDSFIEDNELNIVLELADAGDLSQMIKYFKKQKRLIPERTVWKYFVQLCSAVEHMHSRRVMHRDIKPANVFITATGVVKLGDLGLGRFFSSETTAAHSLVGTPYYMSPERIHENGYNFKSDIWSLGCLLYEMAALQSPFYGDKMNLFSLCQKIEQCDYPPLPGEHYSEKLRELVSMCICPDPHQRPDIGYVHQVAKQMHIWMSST
For experiment [7] the target is unchanged. The settings on record: at 1 µM.
The target of experiment [8] is Serine/threonine-protein kinase Nek7 (Homo sapiens) (UniProt Q8TDX7). As to conditions: at 0.1 µM.
Chain of Serine/threonine-protein kinase Nek7 (Homo sapiens) (Q8TDX7 whole entry, looked up): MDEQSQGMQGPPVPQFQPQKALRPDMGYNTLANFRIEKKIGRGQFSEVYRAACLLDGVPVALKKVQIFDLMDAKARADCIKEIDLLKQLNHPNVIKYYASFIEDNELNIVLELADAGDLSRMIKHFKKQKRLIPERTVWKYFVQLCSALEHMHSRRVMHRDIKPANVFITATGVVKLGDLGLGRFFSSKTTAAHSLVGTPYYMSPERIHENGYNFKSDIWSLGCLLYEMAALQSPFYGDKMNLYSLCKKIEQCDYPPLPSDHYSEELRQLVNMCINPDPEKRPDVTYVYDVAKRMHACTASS
The target is the same in experiment [9]. The settings on record: at 1 µM.
Experiment [10] concerns the target T4, Serine/threonine-protein kinase Nek9 (Homo sapiens) (UniProt Q8TD19).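 Note: reported value is the mean percent inhibition of NEK9.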
T4 sequence (whole entry): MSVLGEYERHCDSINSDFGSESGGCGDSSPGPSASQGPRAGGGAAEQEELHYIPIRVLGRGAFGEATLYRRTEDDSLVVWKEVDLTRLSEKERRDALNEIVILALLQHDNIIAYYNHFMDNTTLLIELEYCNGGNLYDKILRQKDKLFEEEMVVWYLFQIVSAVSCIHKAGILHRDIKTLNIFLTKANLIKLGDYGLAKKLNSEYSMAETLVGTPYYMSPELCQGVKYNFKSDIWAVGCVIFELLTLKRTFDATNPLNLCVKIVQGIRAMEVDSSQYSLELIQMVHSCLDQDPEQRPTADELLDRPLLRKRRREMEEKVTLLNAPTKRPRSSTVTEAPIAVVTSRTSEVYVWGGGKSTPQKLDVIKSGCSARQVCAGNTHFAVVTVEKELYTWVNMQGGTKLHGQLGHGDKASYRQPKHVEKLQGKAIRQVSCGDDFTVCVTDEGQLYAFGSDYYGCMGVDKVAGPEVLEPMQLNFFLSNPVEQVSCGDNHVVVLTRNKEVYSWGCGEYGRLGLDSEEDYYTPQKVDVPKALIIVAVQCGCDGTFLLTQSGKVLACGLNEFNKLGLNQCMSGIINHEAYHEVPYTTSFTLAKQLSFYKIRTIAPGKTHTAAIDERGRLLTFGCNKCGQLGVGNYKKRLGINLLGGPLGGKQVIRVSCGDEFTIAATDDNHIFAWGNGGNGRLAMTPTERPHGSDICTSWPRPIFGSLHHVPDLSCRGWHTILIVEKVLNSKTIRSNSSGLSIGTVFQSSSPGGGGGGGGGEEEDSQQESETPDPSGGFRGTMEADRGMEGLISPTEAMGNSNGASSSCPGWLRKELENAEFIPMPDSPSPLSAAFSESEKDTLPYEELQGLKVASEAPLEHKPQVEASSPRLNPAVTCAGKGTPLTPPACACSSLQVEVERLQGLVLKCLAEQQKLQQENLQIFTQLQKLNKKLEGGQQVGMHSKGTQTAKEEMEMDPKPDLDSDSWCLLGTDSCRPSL
The settings on record: at 0.1 µM.

For the compound `CS(=O)(=O)Nc1ccc(N/C=C2\C(=O)Nc3ccccc32)cc1`, the inhibition in [1] is 7.71%; in [2], -1.43%; in [3] it was -2.34%; in [4], -2.87%; in [5] it was -3.33%; in [6], -1.58%. Also, the inhibition was -2.98% in [7], -4.38% in experiment [8], -3.48% in experiment [9] and -0.57% in [10].
As to `CCn1c(-c2nonc2N)nc2c(C#CC(C)(C)O)nc(CN3CCCC3)cc21`, the inhibition was 30% in [1]; 0.5% in experiment [2]; 2.97% in experiment [3]; -0.01% in [4]; 1.09% in experiment [5]; 1.01% in experiment [6]. Moreover, the inhibition is -0.68% in [7], 2.37% in [8], 0.41% in [9] and -0.93% in [10].
With `Cc1ccc(NC(=O)c2ccnc(N3CCCC3)c2)cc1-c1ccc(C(=O)NCC2CC2)cc1`, the inhibition was determined as 5.3% in experiment [1]; 2.74% in experiment [2]; 2.36% in [3]; 5.44% in experiment [4]; 5.04% in [5]; 1.43% in [6]. In addition, the inhibition in experiment [7] was 0.15%; in [8], 6.37%; in experiment [9] it was 4.61%; in experiment [10], 5.79%.
As to `CCCN1CCC=C(c2ccc(Nc3nc(Nc4ccccc4C(N)=O)c4cc[nH]c4n3)c(C)c2)C1`, the inhibition in experiment [1] stood at 10.3%; in experiment [2], 3.93%; in experiment [3], 8.78%; in experiment [4], 6.91%; in experiment [5], 7.52%; in [6] it was 0.8%. Besides, the inhibition in [7] is 5.18%; in [8], 4.64%; in experiment [9], 14%; in experiment [10], 7.78%.
Turning to `COC(=O)Nc1nc2cc(Oc3cccc(NC(=O)Nc4cc(C(F)(F)F)ccc4F)c3)ccc2[nH]1`, the inhibition was 0.25% in experiment [1]; -0.22% in [2]; 2.32% in experiment [3]; 0.79% in [4]; 0.72% in [5]; 1.5% in experiment [6]. In addition, the inhibition in experiment [7] is 0.11%; in [8] it was 2.69%; in experiment [9] it was 1.59%; in experiment [10] it was -4.74%.
Regarding `Cc1cc(O)cc(C)c1/C=C/c1cncc(-c2nn[nH]n2)c1`, the inhibition in experiment [1] was found to be 4.14%; in experiment [2] it was 3.13%; in experiment [3], 3.26%; in experiment [4], 5.36%; in experiment [5] it was 4.88%; in experiment [6], 1.26%. Moreover, the inhibition is 1.3% in experiment [7], 4.96% in experiment [8], 4.04% in experiment [9] and 4.65% in experiment [10].
As to `COc1cc2ncn(-c3cc(OCc4ccccc4C(F)(F)F)c(C(N)=O)s3)c2cc1OC`, the inhibition in experiment [1] was found to be 5.84%; in experiment [2], 3.95%; in experiment [3], 19.1%; in experiment [4] it was 6.41%; in [5] it was 17.1%; in experiment [6] it was 0.15%. Further, the inhibition in [7] stood at 2.1%; in experiment [8], 3.29%; in experiment [9] it was 5.2%; in experiment [10], 16.7%.
Take `NCc1ccc(-c2nc(-c3ccc(Cl)c(O)c3)c(-c3ccncc3)[nH]2)cc1`: the inhibition in experiment [1] was -0.03%; in [2] it was 0.3%; in experiment [3], 1.09%; in experiment [4], -2.48%; in [5], 0.73%; in [6], -0.93%. In addition, the inhibition in [7] is -1.57%; in [8] it was 1.75%; in experiment [9], 1.7%; in experiment [10] it was 7.64%.
Take `O=C1NC(=O)C(c2ccc(Cl)cc2)=C1Nc1ccc(Cl)c(C(=O)O)c1`: the inhibition in experiment [1] was -2.57%; in experiment [2], -0.84%; in [3], -2.3%; in experiment [4] it was -1.89%; in [5], -2.45%; in experiment [6], 0.26%. The inhibition in experiment [7] is 2.37%; in experiment [8], -1.15%; in [9], -3.67%; in [10], -5.68%.
